# According to ChEMBL document CHEMBL3988442, “University of Dundee, Small-Polar-MMV Screening Library” (2021):
# Among all 69,000 compounds or so, about 1,000 (1.4%) showed an effect of 50% or more. Many of the other results were omitted from the sample, so strong results are more common in it than they were.
# Test system: Leishmania donovani
# Assay: Leishmania intramacrophage assay
# Format: functional, organism-based
# Parameters: scale not given: in the data most compounds retested in dose-response had high values
compound,measurement,setting,value
COc1ccc(C2CCCN2C(=O)c2cc3c([nH]c2=O)CCC3)cc1 (stereo not drawn),Percent Effect,"30 µM, 30.03 µM",22.34%
O=C1CC2(CCSC2)C(=O)N1Cc1coc(-c2ccccc2)n1 (stereo not drawn),Percent Effect,"30.3 µM, […]",4.889%
CNC(=O)N1CCCCC1CCNS(C)(=O)=O (stereo not drawn),Percent Effect,"30.3 µM, […]",6.391%
Cc1nn(C)c(N(C)C)c1CNCc1ccccc1Cn1cncn1,Percent Effect,"30 µM, 30.03 µM",20.9%
O=C(O)C(c1ccc(Cl)c(F)c1)N1CCN(Cc2ccccn2)CC1 (stereo not drawn),Percent Effect,"30.3 µM, […]",61.2%
Cc1cc(F)c(C(C(=O)O)N2CCN(Cc3ccccn3)CC2)cc1Cl (stereo not drawn),Percent Effect,"30.3 µM, […]",5.04%
Cc1ccc(C(C(=O)O)N2CCCN(Cc3ccccn3)CC2)c(F)c1 (stereo not drawn),Percent Effect,"30.3 µM, […]",23.66%
COCCC(=O)N1CCCC1c1nccc(C)n1 (stereo not drawn),Percent Effect,"30.3 µM, […]",11.84%
Fc1cc(F)cc(CN2CCC(c3cc4ncccc4cn3)CC2)c1,Percent Effect,"30.3 µM, […]",29.54%
Cl.Fc1ccc(F)c(CN2CCC(c3cc4ncccc4cn3)CC2)c1,Percent Effect,"30.3 µM, […]",33.05%
Cl.Fc1cccc(CN2CCC(c3cc4ncccc4cn3)CC2)c1F,Percent Effect,"30.3 µM, […]",51.12%
Cn1nnnc1SCC(=O)N1CCN(C(=O)C2CC2c2cccs2)CC1 (stereo not drawn),Percent Effect,"30.3 µM, […]",-0.756%
Cc1cnn(CCNCC(O)c2ccc3c(c2)OCCO3)c1 (stereo not drawn),Percent Effect,"30.3 µM, […]",-28.04%
CN1CCN([C@@H]2CCN(Cc3ccc4cc(F)ccc4n3)C[C@H]2O)CC1,Percent Effect,"30.3 µM, […]",33.38%
CN1CCN([C@@H]2CCN(CC3=Cc4cc(Cl)ccc4OC3)C[C@H]2O)CC1,Percent Effect,"30.3 µM, […]",96.13%
O[C@@H]1CN(CC2=Cc3cc(Cl)ccc3OC2)CC[C@H]1N1CCCCCC1,Percent Effect,"30.3 µM, […]",44.96%
CN1C(=O)C2(CCCN(C(=O)c3cccnc3O)C2)c2ccccc21 (stereo not drawn),Percent Effect,"30.3 µM, […]",4.492%
CNc1ncccc1C(=O)N1CCCC2(C1)C(=O)N(C)c1ccccc12 (stereo not drawn),Percent Effect,"30.3 µM, […]",63.07%
Cc1c(O)cccc1C(=O)N1CCCC2(C1)C(=O)N(C)c1ccccc12 (stereo not drawn),Percent Effect,"30.3 µM, […]",10.13%
O=C(NCC1(O)CCOc2ccccc21)Nc1ccccc1 (stereo not drawn),Percent Effect,"30.3 µM, […]",35.58%
CN(CCO)C[C@@H]1CN(C(=O)c2cccc(OC(F)F)c2)C[C@@H]1CO,Percent Effect,"30.3 µM, […]",59.47%
COCCN(C)C[C@@H]1CN(C(=O)c2cccc(Cl)c2)C[C@@H]1CO,Percent Effect,"30.3 µM, […]",-8.073%
COCCN(C)C[C@@H]1CN(C(=O)c2cccc(C#N)c2)C[C@@H]1CO,Percent Effect,"30.3 µM, […]",-5.773%
COc1ccc(C(=O)N2CCCC2c2cnn(C)c2)cn1 (stereo not drawn),Percent Effect,30 µM,3.221%
CN(Cc1ccco1)Cc1ccccc1CNC(=O)c1cnccn1,Percent Effect,"30.3 µM, […]",16.56%
CC(C)N(CCO)C(=O)c1cc(COc2ccc3c(c2)CCCC3)on1,Percent Effect,"30.3 µM, […]",15.58%
O=C(NCCCc1ccncc1)C1CCCN(Cc2ccco2)C1 (stereo not drawn),Percent Effect,"30 µM, 30.03 µM",28.63%
O=C(NCCc1cccnc1)C1CCCN(Cc2ccco2)C1 (stereo not drawn),Percent Effect,"30.3 µM, […]",-19.49%
Cc1cnccc1NCCNC(=O)C1CCCN(Cc2ccco2)C1 (stereo not drawn),Percent Effect,"30.3 µM, […]",54.03%
CCN(C)c1ncnc2c1CCN(C(=O)c1cnccn1)CC2.O=C(O)C(F)(F)F,Percent Effect,"30.3 µM, […]",16.93%
Cc1ncoc1C(=O)N1C[C@H]2CCC[C@@]2(COCC2CCOCC2)C1,Percent Effect,"30 µM, 30.03 µM",24.66%
CN1C(=O)CCCC12CCCN(C(=O)c1cccc(C(F)(F)F)c1)C2 (stereo not drawn),Percent Effect,"30.3 µM, […]",25.18%
CN(C)CCNCCC(Cc1ccccc1)C1CCOC(C)(C)C1.O=C(O)C(=O)O (stereo not drawn),Percent Effect,"30.3 µM, […]",11.95%
CN(C)CCCNCC1CCOC(C)(C)C1 (stereo not drawn),Percent Effect,"30.3 µM, […]",10.54%
CN(C)CCCNCCC(Cc1ccccc1)C1CCOC(C)(C)C1.O=C(O)C(=O)O (stereo not drawn),Percent Effect,"30.3 µM, […]",91.79%
CN(C)CCNCCC(c1ccccc1)C1CCOC(C)(C)C1.O=C(O)C(=O)O (stereo not drawn),Percent Effect,"30.3 µM, […]",94.59%
CCN(CC)CCNCC1CCOC(C)(C)C1 (stereo not drawn),Percent Effect,"30.3 µM, […]",12.8%
CC(CCc1ccccc1)NC(=O)CNCCCN(C)C.O=C(O)C(=O)O (stereo not drawn),Percent Effect,"30.3 µM, […]",-24.91%
CN(C)CCCNCCC(c1ccccc1)C1CCOC(C)(C)C1.O=C(O)C(=O)O (stereo not drawn),Percent Effect,"30.3 µM, […]",97.24%
CN(C)CCCNC(=O)C(c1cccc(F)c1)N(C)C (stereo not drawn),Percent Effect,"30.3 µM, […]",17.93%
CN(C)CCNCC1CCOC(C)(C)C1 (stereo not drawn),Percent Effect,"30.3 µM, […]",-2.235%
C[C@@H]1CN(C(=O)C2CCS(=O)(=O)CC2)C[C@@]1(O)C1CC1,Percent Effect,"30.3 µM, […]",-11.49%
Cc1nc(C)n(CC2CCCCN2CCCO)n1 (stereo not drawn),Percent Effect,"30.3 µM, […]",-18.17%
CC(=O)Nc1cc2c(cc1C)OCO2,Percent Effect,"30.3 µM, […]",3.338%
Cc1ccc(F)cc1NS(=O)(=O)c1cc2c(c(C(=O)O)c1)OCCO2,Percent Effect,30 µM,10.19%
CN1CCO[C@@H]2CN(C(=O)NCc3ccccc3)CC[C@@H]2C1.O=C(O)C(F)(F)F,Percent Effect,"30.3 µM, […]",14.01%
O=C(N1CCCC1)N1C[C@H]2CCC[C@@]2(COCc2ccccn2)C1.O=C(O)C(F)(F)F,Percent Effect,"30.3 µM, […]",12.71%
Cc1ccc(CN2CC[C@@H]3OCCN(Cc4ccncc4)[C@H]3CC2)s1.O=C(O)C(F)(F)F.O=C(O)C(F)(F)F.O=C(O)C(F)(F)F,Percent Effect,"30.3 µM, […]",-14.43%
CS(=O)(=O)NCCCNC(=O)NCc1ccccc1,Percent Effect,30 µM,13.69%
CN(C)CC(=O)N1CC2(CCN(C(=O)Nc3ccccc3)C2)C1.O=C(O)C(F)(F)F,Percent Effect,"30.3 µM, […]",27.48%
Cc1nnc([C@]23COC[C@H]2CN(Cc2cnn(C)c2)C3)o1.O=C(O)C(F)(F)F,Percent Effect,"30.3 µM, […]",10.4%
COc1ccc(CNCC2CCN(CC(C)O)CC2)c2ccccc12 (stereo not drawn),Percent Effect,"30 µM, 30.03 µM",95.94%
CC(O)CN1CCC(CNCc2ccccc2Cl)CC1 (stereo not drawn),Percent Effect,30 µM,7.148%
CCOc1ccccc1CNCC1CCN(CC(C)O)CC1 (stereo not drawn),Percent Effect,30 µM,14.79%
Cc1noc(C)c1CNCC1CCN(CC(O)c2ccccc2)CC1 (stereo not drawn),Percent Effect,"30 µM, 30.03 µM",48.93%
COc1cccc(CNCC2CCN(CC(C)O)CC2)c1OC (stereo not drawn),Percent Effect,30 µM,-4.893%
Cc1ccc(CNCC2CCN(CC(O)c3ccccc3)CC2)o1 (stereo not drawn),Percent Effect,30 µM,53.67%
Cc1ncccc1CNCC1CCN(CC(O)c2ccccc2)CC1 (stereo not drawn),Percent Effect,"30 µM, 30.03 µM",43.15%
CC(O)CN1CCC(CNCc2ccccc2Br)CC1 (stereo not drawn),Percent Effect,"30 µM, 30.03 µM",58.06%
CC(O)CN1CCC(CNCc2ccccc2F)CC1 (stereo not drawn),Percent Effect,30 µM,14.91%
CCOc1ccc(NC(=O)N2CCNC(=O)C2)c(C(F)(F)F)c1,Percent Effect,"30.3 µM, […]",-5.154%
c1ccc(OCCCN2CCOC(CNc3cccnn3)C2)cc1 (stereo not drawn),Percent Effect,30 µM,30.1%
CCc1nnc(CN(C)C(=O)C(CC)n2c(CC)nc3ccccc32)o1 (stereo not drawn),Percent Effect,"30.3 µM, […]",37.19%
CC(=O)N1CC(=O)N(c2cnn(C)c2)CC12CCN(Cc1ccco1)C2 (stereo not drawn),Percent Effect,"30.3 µM, […]",8.312%
CC(c1nc(C(C)(C)C)no1)N1CCN(C(=O)CN2CCOCC2)CC1 (stereo not drawn),Percent Effect,"30.3 µM, […]",24.72%
CSC(C)(C)CNC(=O)NC1CCC1,Percent Effect,"30.3 µM, […]",-4.731%
CCc1ccccc1NC(=O)NCc1nnc(SC)n1C,Percent Effect,"30.3 µM, […]",23.33%
COc1ccccc1NC(=O)NCc1nnc(SC)n1C,Percent Effect,"30.3 µM, […]",56.86%
CSc1nnc(CNC(=O)Nc2ccccc2F)n1C,Percent Effect,"30.3 µM, […]",17.43%
O=C(c1cnc2ccc(Cl)cc2c1NCc1ccco1)N1CCCCC1,Percent Effect,"30.3 µM, […]",-0.01015%
Cc1nc(C)n(CC2CCCCN2CCOc2ccc(C#N)cc2)n1 (stereo not drawn),Percent Effect,30 µM,19.26%
COC(=O)NC1(C(=O)Nc2ccc(-c3ncc[nH]3)cc2)CCCC1,Percent Effect,"30.3 µM, […]",26.54%
CCc1noc(C2CCCCN2C(=O)c2cc(C)oc2C)n1 (stereo not drawn),Percent Effect,"30.3 µM, […]",-92.24%
Cc1ccc(C(=O)N2CCC3(CC2)COC(COc2cccnc2)C3)o1.O=C(O)C(F)(F)F (stereo not drawn),Percent Effect,"30.3 µM, […]",59.81%
Cc1ccc(C(=O)N2CCC3(CC2)COC(COc2ccccn2)C3)o1.O=C(O)C(F)(F)F (stereo not drawn),Percent Effect,"30 µM, 30.03 µM",-68.01%
CCS(=O)(=O)N1CCC2(CC1)COC(COc1cccnc1)C2.O=C(O)C(F)(F)F (stereo not drawn),Percent Effect,"30.3 µM, […]",15.1%
Cc1ccc(N2CCCC(NCC(=O)NC3CCOCC3)C2)nn1 (stereo not drawn),Percent Effect,"30 µM, 30.03 µM",24.15%
CCc1nc(C2CCCN(c3nccc(N4CCCC4)n3)C2)no1 (stereo not drawn),Percent Effect,"30.3 µM, […]",4.333%
CC(C)CCN1CC[C@H](c2nnc(Cc3c[nH]c4ccccc34)o2)C1,Percent Effect,"30.3 µM, […]",31.19%
CCOc1ccc(CN2CCC(c3nc(C)cc(C)n3)C2)cc1CO (stereo not drawn),Percent Effect,"30.3 µM, […]",20.63%
Cc1nc(-c2cc(Cl)cc3c2OC(CN)C3)c[nH]1 (stereo not drawn),Percent Effect,"30.3 µM, […]",27.22%
COc1c(F)cc(-c2cccc3c2OC(CN)C3)cc1F (stereo not drawn),Percent Effect,"30.3 µM, […]",78.5%
COc1cc(-c2ccc(F)c3c2OC(CN)C3)cc(OC)c1OC (stereo not drawn),Percent Effect,"30.3 µM, […]",19.84%
COc1cc(C)c(-c2ccc(F)c3c2OC(CN)C3)cc1C (stereo not drawn),Percent Effect,"30.3 µM, […]",82.34%
NCC1Cc2cccc(-c3ccc(O)c(F)c3)c2O1 (stereo not drawn),Percent Effect,"30.3 µM, […]",31.37%
COc1ccc(-c2cccc3c2OC(CN)C3)cc1F (stereo not drawn),Percent Effect,"30.3 µM, […]",82.3%
NCC1Cc2cccc(-c3nccc(N4CCC(O)CC4)n3)c2O1 (stereo not drawn),Percent Effect,"30.3 µM, […]",19.12%
COc1cc(-c2cccc3c2OC(CN)C3)ccc1O (stereo not drawn),Percent Effect,"30.3 µM, […]",33.17%
COc1cc(-c2cccc3c2OC(CN)C3)cc(OC)c1OC (stereo not drawn),Percent Effect,"30.3 µM, […]",39.45%
Cc1nc(-c2cc(F)c3c(c2)CC(CN)O3)c[nH]1 (stereo not drawn),Percent Effect,"30.3 µM, […]",25.07%
COc1cc(OC)cc(-c2cccc3c2OC(CN)C3)c1 (stereo not drawn),Percent Effect,"30.3 µM, […]",81.48%
COc1cccnc1-c1ccc(F)c2c1OC(CN)C2 (stereo not drawn),Percent Effect,"30.3 µM, […]",-22.62%
Cn1cnnc1C1CCCN(C(=O)c2cc(Cl)c(Cl)n2C)C1 (stereo not drawn),Percent Effect,30 µM,16.78%
Cc1ccc(N2CCCC(NCc3ccc4c(c3)OCCO4)C2)nn1 (stereo not drawn),Percent Effect,"30.3 µM, […]",-12.27%
CCCNC(=O)CCC(=O)N1CCC(c2n[nH]c(C3CC3)n2)CC1,Percent Effect,"30.3 µM, […]",-11.33%
O=C1CCN(C(=O)NCc2ccccc2Oc2ccccc2)CCN1,Percent Effect,"30.3 µM, […]",-11.56%
COc1ccc(CN2CCn3cc(CNC(=O)CC4CC4)nc3C2)cc1.O=C(O)C(F)(F)F,Percent Effect,"30.3 µM, […]",-3.07%
CN1Cc2ccccc2CC1C(=O)N1CCN(CCS(C)(=O)=O)CC1 (stereo not drawn),Percent Effect,"30.3 µM, […]",-7.608%
COc1ccc(-c2nnsc2C(=O)N2CCC(C(N)=O)CC2)cc1,Percent Effect,"30.3 µM, […]",-2.161%
O=c1[nH]cc(N2CCOCC2)c(=O)[nH]1,Percent Effect,"30.3 µM, […]",-12.54%
O=C(O)C(F)(F)F.O=C(O)C(F)(F)F.O=c1ccc2c(n1Cc1ccncc1)CCN(Cc1ccoc1)CC2,Percent Effect,"30.3 µM, […]",7.941%
O=C(O)C(F)(F)F.O=C(O)C(F)(F)F.O=c1ccc2c(n1Cc1cccnc1)CCN(Cc1ccoc1)CC2,Percent Effect,"30.3 µM, […]",52.28%
O=C(O)C(F)(F)F.O=C(O)C(F)(F)F.O=c1ccc2c(n1CCN1CCCC1)CCN(Cc1ccoc1)CC2,Percent Effect,"30 µM, 30.03 µM",45%
